Rows were chosen to be rich in hits. Some 1.8% of all compounds tested hit in one or more screens of this group.
PME-1 inh: blocks human protein phosphatase methylesterase 1; Q9Y570; recombinant PME-1, FP-Rh probe fluorescence polarization; inhibition, % at 5.9 µM; 0.53% of 320,000 active; AID 2130;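 active = inhibition above the campaign mean of all compounds plus 3 SD, cut at about 26% in these data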;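 note: competitive labeling of PME-1 active site by serine hydrolase directed probe; 0% = PME-1 with DMSO and 100% = wells lacking PME-1 enzyme; inhibitors block probe labeling so polarization falls and inhibition rises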
Target sequence (Q9Y570 whole entry, looked up): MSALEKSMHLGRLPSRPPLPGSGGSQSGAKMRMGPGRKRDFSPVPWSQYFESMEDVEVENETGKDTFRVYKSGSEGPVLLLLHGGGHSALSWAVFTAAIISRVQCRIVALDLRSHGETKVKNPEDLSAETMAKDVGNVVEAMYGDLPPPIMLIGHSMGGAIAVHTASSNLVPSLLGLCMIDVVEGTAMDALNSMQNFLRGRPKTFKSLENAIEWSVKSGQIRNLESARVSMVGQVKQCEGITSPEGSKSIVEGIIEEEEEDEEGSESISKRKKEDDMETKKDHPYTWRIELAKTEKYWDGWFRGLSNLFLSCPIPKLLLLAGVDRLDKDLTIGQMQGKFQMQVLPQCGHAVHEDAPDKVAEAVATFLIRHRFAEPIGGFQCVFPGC
Fam108B counter: blocks mouse Fam108B hydrolase in RBBP9 counter-screen. recombinant Fam108B, FP-Rh probe fluorescence polarization. inhibition, % at 9.51 µM. 0.33% of 300,000 active. AID 1947;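 active = inhibition above the screen mean inhibition plus 3 SD, computed separately per campaign, cut at about 18% in these data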;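 note: inhibitors lower polarization as less probe binds the enzyme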
PAD4 inh: blocks human protein arginine deiminase 4; 0.41% of 330,000 active; AID 485272; recombinant PAD4, RCA probe fluorescence polarization; inhibition, % at 6.36 µM;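 active = percent inhibition above a cutoff equal to the mean of all tested compounds plus 3 SD, cut at about 15% in these data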;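 note: 0% = PAD4 with RCA probe and DMSO and 100% = probe without PAD4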
GSTO1 counter: GSTO1 inhibition, counter-screen for RBBP9 inhibitors | inhibition, % at 5.96 µM | P78417 | recombinant GSTO1, activity-based probe fluorescence polarization | 1.1% of 300,000 active | AID 1974;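 active = inhibition above the campaign mean inhibition plus 3 SD, cut at about 35% in these data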;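 note: 0% = GSTO1-1 with DMSO and 100% = wells lacking GSTO1-1 enzyme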
LYPLA1 inh: counter-screen for PME1 inhibitors: inhibitors of human LYPLA1; O75608; recombinant LYPLA1, FP-Rh probe fluorescence polarization; inhibition, % at 5.9 µM; 0.16% of 320,000 active;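 active = inhibition above the mean of all tested compounds plus 3 SD, set per campaign, cut at about 14% in these data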;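 note: inhibitors block serine hydrolase probe labeling of LYPLA1 so polarization falls; 0% = enzyme with DMSO and 100% = wells lacking LYPLA1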
LYPLA2 counter: blocks human lysophospholipase 2, a PME1 counter-screen; recombinant LYPLA2, FP-Rh probe fluorescence polarization; 0.38% of 320,000 active; inhibition, % at 5.9 µM; O95372;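 active = inhibition above the screen-wide mean plus 3 SD, limit set per campaign, cut at about 26% in these data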;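 note: 0% = LYPLA2 with DMSO and 100% = wells lacking LYPLA2 enzyme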
GSTO1 confirm: confirmation of human GSTO1 inhibitors. 54% of 2,400 active. inhibition, % at 5.96 µM. recombinant GSTO1, probe fluorescence polarization. AID 2176. shares compounds with GSTO1 counter;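 active = inhibition above the primary screen's cutoff, its mean inhibition plus 3 SD, cut at about 35% in these data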;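 note: loss of polarization as inhibitors block binding of rhodamine sulfonate ester activity probe; 0% = GSTO1 with DMSO and 100% = wells lacking GSTO1 enzyme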
Numbers without * were called inactive.

How did O=c1c(O)c(-c2ccc(O)c(O)c2)oc2cc(O)cc(O)c12 do in these assays?
PME-1 inh: 14.1; Fam108B counter: 13.9; PAD4 inh: -7.8; GSTO1 counter: 56.7*; LYPLA1 inh: -20.1; LYPLA2 counter: -18.3; GSTO1 confirm: 65.5*

Results for CCNc1nc(NCC)n2c(SCC(=O)Nc3ccccc3C(F)(F)F)nnc2n1 ?
PME-1 inh: -1.4; Fam108B counter: -0.4; PAD4 inh: -2.4; GSTO1 counter: 1.1; LYPLA1 inh: -2.0; LYPLA2 counter: 1.6

How did Cc1cc(NC(=O)C2CCC2)n(-c2ccccn2)n1 do in these assays?
PME-1 inh: 2.0; Fam108B counter: -1.1; PAD4 inh: 1.0; GSTO1 counter: -3.8; LYPLA1 inh: -2.5; LYPLA2 counter: 0.1

How did Cc1ccccc1NC(=O)C[n+]1cc(-c2ccccc2)n2c1CCC2 do in these assays?
PME-1 inh: -5.6; Fam108B counter: 0.6; PAD4 inh: -1.4; GSTO1 counter: 2.4; LYPLA1 inh: 3.6; LYPLA2 counter: 5.1

Results for Cc1nnc(SCC(=O)c2cc(C)n(-c3c(C)n(C)n(-c4ccccc4)c3=O)c2C)s1 ?
PME-1 inh: -7.2; Fam108B counter: 6.3; PAD4 inh: 3.3; GSTO1 counter: 37.8*; LYPLA1 inh: -1.2; LYPLA2 counter: -7.2; GSTO1 confirm: 27.4

How did Cc1ccc2nc(-c3ccc(NC(=O)CSCC(=O)O)cc3)sc2c1 do in these assays?
PME-1 inh: -2.3; Fam108B counter: -3.6; PAD4 inh: 1.5; GSTO1 counter: -13.5; LYPLA1 inh: -0.8; LYPLA2 counter: -4.4

How did CNCc1ccccc1Sc1cc(O)ccc1O do in these assays?
PME-1 inh: -3.2; Fam108B counter: 4.0; PAD4 inh: -1.8; GSTO1 counter: 89.1*; LYPLA1 inh: -0.1; LYPLA2 counter: -1.0; GSTO1 confirm: 55.5*

What do the screens show for `C=CCN1C=C2C(=O)C(C)(OC(=O)c3ccco3)C(=O)C(C=C)=C2C=C1C1CC1` (stereo not given)?
PME-1 inh: 6.2; Fam108B counter: 7.2; PAD4 inh: 13.3; GSTO1 counter: 39.1*; LYPLA1 inh: 6.0; LYPLA2 counter: 9.6; GSTO1 confirm: 12.4

How did CCOC(=O)c1ccc(NC(=O)c2nc[nH]c2C(=O)NCCNC(=O)c2[nH]cnc2C(=O)Nc2ccc(C(=O)OCC)cc2)cc1 do in these assays?
PAD4 inh: 0.5

What do the screens show for `COc1ccccc1N1CCN(C2CC(=O)N(c3ccc(Cl)cc3)C2=O)CC1` (stereo not given)?
PME-1 inh: 0.5; Fam108B counter: -6.9; PAD4 inh: 0.7; GSTO1 counter: 6.6; LYPLA1 inh: 3.4; LYPLA2 counter: 4.9

How did Cc1cc(C(=O)NNC(=S)NC(=O)/C=C/c2ccccc2Cl)n[nH]1 do in these assays?
PME-1 inh: 8.8; Fam108B counter: -1.8; PAD4 inh: -0.3; GSTO1 counter: 57.9*; LYPLA1 inh: -0.7; LYPLA2 counter: 5.1; GSTO1 confirm: 9.9

Results for Cc1cc(C(=O)N/N=C/c2ccc([N+](=O)[O-])o2)c(C)o1 ?
PME-1 inh: 3.0; Fam108B counter: 5.9; PAD4 inh: -6.4; GSTO1 counter: 38.1*; LYPLA1 inh: -7.0; LYPLA2 counter: -2.5; GSTO1 confirm: 6.8

How did CCc1c(O)nc2sc3ccccc3n2c1=O do in these assays?
PME-1 inh: -3.2; Fam108B counter: 1.3; PAD4 inh: -3.0; GSTO1 counter: -4.8; LYPLA1 inh: 1.3; LYPLA2 counter: -3.5

How did Oc1ccc(O)c(/C(=N/Nc2ccccc2)c2ccccc2)c1 do in these assays?
PME-1 inh: 3.2; Fam108B counter: 5.4; PAD4 inh: -15.2; GSTO1 counter: 39.8*; LYPLA1 inh: -0.9; LYPLA2 counter: 1.5; GSTO1 confirm: 5.7

How did CC(C)CC(NS(=O)(=O)c1cccc(C(=O)O)c1)C(=O)O (stereo not given) do in these assays?
PME-1 inh: -2.7; Fam108B counter: -4.7; PAD4 inh: 3.3; GSTO1 counter: 50.6*; LYPLA1 inh: 3.7; LYPLA2 counter: 4.8; GSTO1 confirm: 3.4

What do the screens show for `CN(C)c1ccc(O)c2c1CC1CC3[C@@H](N(C)C)C(=O)C(C(N)=O)C(=O)[C@]3(O)C(=O)C1C2=O` (stereo not given in full)?
PAD4 inh: 0.5

Assay outcomes from PubChem BioAssay.
